# Results reported in PubChem BioAssay.
# Active and inactive are the calls of the source.
# Key:
# [1] = binders of probe aFSTL3 on microarray, primary screen, stem cell growth factor project, biochemical, small-molecule microarray, fluorescence 635/667 (AID 1064); details: higher = more signal;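 also: measures binding of the biotinylated anti-FSTL3 antibody to printed compounds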
# [2] = binders from COS7 lysate, DM2A8 probe, primary screen, torsin A project, cell lysate, small-molecule microarray, fluorescence 635/667 (AID 1065); details: higher = more signal, COS7 lysate expressing mutant human TOR1A
# [3] = binders of probe aFGF2 on microarray, primary screen, stem cell growth factor project, biochemical, small-molecule microarray, fluorescence 635/667 (AID 1067); details: higher = more signal;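 also: measures binding of biotinylated aFGF2 protein to printed compounds on slides; z-score merges feature fluorescence and signal-to-noise across triplicate slides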
# [4] = binders of probe aFGF10 on microarray, primary screen, stem cell growth factor project, biochemical, small-molecule microarray, fluorescence 635/667 (AID 1071); details: higher = more signal;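 also: score merges 667 nm spot intensity and signal to noise from triplicate slides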
# [5] = biological target: Neurogenic locus notch homolog protein 2 (Homo sapiens) (UniProt Q04721); assay: Notch2 binders on small-molecule microarrays, primary screen, biochemical, small-molecule microarray, 635 nm fluorescence, stem cell growth factors (AID 1073); details: Notch2 binding, higher = more signal
# [6] = biological target: Pro-neuregulin-1, membrane-bound isoform (Homo sapiens) (UniProt Q02297); assay: NRG1 binders on small-molecule microarrays, primary screen, psychiatric disease protein project, biochemical, small-molecule microarray, fluorescence 635/667 (AID 1075); details: NRG1 binding, 635 nm fluorescence, higher = more signal;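 also: score combines 667 nm spot fluorescence with signal to noise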
# [7] = test system: Neuregulin-1 EGF-like domain; assay: binders of neuregulin-1 EGF-like domain, primary screen, biochemical, small-molecule microarray, 635 nm fluorescence (AID 1081); details: small-molecule microarray binding, higher = more signal;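 also: binding of the protein to compounds printed on small-molecule microarray slides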
# [8] = FRG1 promoter luciferase signal modulators, primary screen, FRG1 inhibition for FSHD, cell-based, C2C12 myotubes, firefly/Renilla luciferase, luminescence (AID 1084); details: higher = more signal, called active from +8 up or from −8 down
# [9] = binders of probe aFST on microarray, primary screen, stem cell growth factor project, biochemical, small-molecule microarray, fluorescence 635/667 (AID 1086); details: higher = more signal;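 also: score merges 667 nm fluorescence with signal-to-noise of each printed compound spot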
# [10] = binders of probe aHhip on microarray, primary screen, stem cell growth factor project, biochemical, small-molecule microarray, fluorescence 635/667 (AID 1087); details: higher = more signal;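 also: score merges spot fluorescence at 667nm with spot signal to noise ratio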
# [11] = test system: PRMT1 (protein arginine N-methyltransferase 1); assay: PRMT1 binders on small-molecule microarrays, primary screen, biochemical, small-molecule microarray, 635 nm fluorescence (AID 1088); details: small-molecule microarray binding, higher = more signal;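 also: binding of Prmt1 protein to compounds spotted on small-molecule microarray slides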
# [12] = yeast growth modulation, basal conditions, primary screen, YJM789 clinical isolate, OD600, 24 h (AID 1089);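 also: growth of clinical yeast isolate S. cerevisiae YJM 789 seeded 1000 cells per well; test concentration not given here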; details: S. cerevisiae YJM789 growth, higher = more signal, called active from +8 up or from −8 down
# [13] = fission yeast growth modulation, primary screen, strain 972, OD600, 24 h, no modulator (AID 1090);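 also: basal condition with compound alone and no growth modifier present; test concentration not given here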; details: S. pombe 972 growth, higher = more signal, called active from +8 up or from −8 down
# [14] = S. cerevisiae growth modulation with rapamycin, primary screen, strain BY4716, OD600, 96 h (AID 1091); details: higher = more signal, called active from +8 up or from −8 down; also: test concentration not given here
# [15] = biological target: Torsin-1A-interacting protein 2 (Homo sapiens) (UniProt Q8NFQ8); assay: LULL1 binders on small-molecule microarray, primary screen, cell lysate, human LULL1 lysate, 635/667 nm fluorescence (AID 1092); details: hLULL1 lysate binding, 635 nm fluorescence, higher = more signal;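 also: probe is lysate of COS7 cells overexpressing human LULL1; score merges per-feature 667 nm fluorescence with signal-to-noise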
# [16] = E. coli growth modulation, two-sided OD650, primary screen, E. coli filamentation project, strain DRC41, 24 h (AID 1093); details: OD650, 24 h, higher = more signal, called active from +8 up or from −8 down;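 also: MC1000 strain lacking acrAB efflux and sulA so SOS filamentation is blocked; test concentration not given here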
# [17] = small-molecule microarray binders of probe aLefty2, primary screen, biochemical, biotinylated probe, 635/667 nm fluorescence (AID 1094); details: higher = more signal;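 also: score merges spot fluorescence near 667 nm with spot signal-to-noise ratio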
# [18] = test system: Noggin (protein binding on small-molecule microarray); assay: Noggin binders on small-molecule microarray, primary screen, biochemical, 635/667 nm fluorescence (AID 1095); details: 635 nm fluorescence, higher = more signal;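 also: score merges 667 nm feature fluorescence with signal to noise over triplicate slides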
# [19] = biological target: Neurogenic locus notch homolog protein 3 (Homo sapiens) (UniProt Q9UM47); assay: NOTCH3 binders on small-molecule microarray, primary screen, biochemical, 635/667 nm fluorescence (AID 1096); details: NOTCH3 binding, 635 nm fluorescence, higher = more signal
# [20] = small-molecule microarray binders of probe aEGFR, primary screen, biochemical, biotinylated probe, 635/667 nm fluorescence (AID 1097); details: higher = more signal;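 also: probe is a biotinylated anti-EGFR antibody binding compounds printed on slides; score combines fluorescence near 667 nm and signal to noise of each spot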
# Chain of Neurogenic locus notch homolog protein 2 (Homo sapiens) (Q04721 whole entry, looked up, canonical isoform): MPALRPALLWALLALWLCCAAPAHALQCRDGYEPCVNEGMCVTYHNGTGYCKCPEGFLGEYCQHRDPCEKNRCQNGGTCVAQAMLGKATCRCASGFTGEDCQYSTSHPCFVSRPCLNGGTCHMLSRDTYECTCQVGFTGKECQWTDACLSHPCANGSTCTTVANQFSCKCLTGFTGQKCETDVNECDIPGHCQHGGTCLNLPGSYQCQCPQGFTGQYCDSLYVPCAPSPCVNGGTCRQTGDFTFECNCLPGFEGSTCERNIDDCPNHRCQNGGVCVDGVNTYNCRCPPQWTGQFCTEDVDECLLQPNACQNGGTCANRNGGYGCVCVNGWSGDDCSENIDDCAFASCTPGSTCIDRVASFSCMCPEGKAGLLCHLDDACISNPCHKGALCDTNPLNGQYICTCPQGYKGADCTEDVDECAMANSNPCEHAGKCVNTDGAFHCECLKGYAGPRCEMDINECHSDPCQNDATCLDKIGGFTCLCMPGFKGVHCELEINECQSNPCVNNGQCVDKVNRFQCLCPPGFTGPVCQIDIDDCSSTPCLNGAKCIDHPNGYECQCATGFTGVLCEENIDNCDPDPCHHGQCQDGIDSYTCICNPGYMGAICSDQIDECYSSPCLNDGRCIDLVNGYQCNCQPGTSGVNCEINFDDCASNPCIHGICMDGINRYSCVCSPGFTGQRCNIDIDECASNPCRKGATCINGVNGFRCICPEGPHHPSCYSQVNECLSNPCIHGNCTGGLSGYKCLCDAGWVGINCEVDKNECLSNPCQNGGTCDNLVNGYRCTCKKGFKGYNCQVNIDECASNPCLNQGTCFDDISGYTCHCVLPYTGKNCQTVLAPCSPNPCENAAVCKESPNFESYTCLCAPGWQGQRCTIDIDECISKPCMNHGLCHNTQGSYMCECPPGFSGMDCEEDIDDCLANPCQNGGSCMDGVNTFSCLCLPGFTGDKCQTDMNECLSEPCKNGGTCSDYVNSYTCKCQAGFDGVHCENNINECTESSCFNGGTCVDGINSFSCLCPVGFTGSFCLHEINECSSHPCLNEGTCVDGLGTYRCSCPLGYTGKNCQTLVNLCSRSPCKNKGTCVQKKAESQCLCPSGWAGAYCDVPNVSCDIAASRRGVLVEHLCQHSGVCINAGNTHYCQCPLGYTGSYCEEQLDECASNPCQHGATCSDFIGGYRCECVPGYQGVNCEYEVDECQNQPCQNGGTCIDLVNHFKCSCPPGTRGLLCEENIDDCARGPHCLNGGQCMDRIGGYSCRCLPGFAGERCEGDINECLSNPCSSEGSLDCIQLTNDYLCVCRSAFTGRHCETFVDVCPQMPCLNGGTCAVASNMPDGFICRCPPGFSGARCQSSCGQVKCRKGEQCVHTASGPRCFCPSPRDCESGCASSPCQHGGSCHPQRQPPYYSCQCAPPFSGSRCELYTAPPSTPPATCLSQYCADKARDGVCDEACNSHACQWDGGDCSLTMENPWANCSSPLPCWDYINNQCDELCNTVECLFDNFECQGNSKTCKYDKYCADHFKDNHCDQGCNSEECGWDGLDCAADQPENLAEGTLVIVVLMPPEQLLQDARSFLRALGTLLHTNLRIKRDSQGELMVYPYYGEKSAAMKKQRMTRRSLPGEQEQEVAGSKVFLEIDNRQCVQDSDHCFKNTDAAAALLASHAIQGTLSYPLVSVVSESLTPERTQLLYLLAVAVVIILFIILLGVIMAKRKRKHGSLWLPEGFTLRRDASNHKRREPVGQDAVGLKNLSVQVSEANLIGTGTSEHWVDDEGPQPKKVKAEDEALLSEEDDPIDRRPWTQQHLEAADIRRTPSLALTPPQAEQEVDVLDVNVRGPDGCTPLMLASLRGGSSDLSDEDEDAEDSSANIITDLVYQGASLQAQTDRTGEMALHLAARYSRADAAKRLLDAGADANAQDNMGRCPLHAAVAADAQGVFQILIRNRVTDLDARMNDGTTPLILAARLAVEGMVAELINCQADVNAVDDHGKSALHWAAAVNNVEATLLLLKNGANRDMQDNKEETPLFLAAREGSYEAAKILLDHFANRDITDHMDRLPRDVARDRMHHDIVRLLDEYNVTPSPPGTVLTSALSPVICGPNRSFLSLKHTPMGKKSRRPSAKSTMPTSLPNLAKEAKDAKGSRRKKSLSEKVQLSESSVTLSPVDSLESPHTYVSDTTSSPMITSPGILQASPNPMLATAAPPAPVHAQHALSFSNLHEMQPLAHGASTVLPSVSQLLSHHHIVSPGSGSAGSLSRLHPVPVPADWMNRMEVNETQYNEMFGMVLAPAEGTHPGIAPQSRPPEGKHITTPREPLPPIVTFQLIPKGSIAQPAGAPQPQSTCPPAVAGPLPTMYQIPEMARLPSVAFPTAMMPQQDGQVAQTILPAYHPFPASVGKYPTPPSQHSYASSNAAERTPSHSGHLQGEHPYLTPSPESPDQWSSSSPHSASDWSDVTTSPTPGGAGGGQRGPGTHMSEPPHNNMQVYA
# Chain of Neurogenic locus notch homolog protein 3 (Homo sapiens) (Q9UM47 whole entry, looked up): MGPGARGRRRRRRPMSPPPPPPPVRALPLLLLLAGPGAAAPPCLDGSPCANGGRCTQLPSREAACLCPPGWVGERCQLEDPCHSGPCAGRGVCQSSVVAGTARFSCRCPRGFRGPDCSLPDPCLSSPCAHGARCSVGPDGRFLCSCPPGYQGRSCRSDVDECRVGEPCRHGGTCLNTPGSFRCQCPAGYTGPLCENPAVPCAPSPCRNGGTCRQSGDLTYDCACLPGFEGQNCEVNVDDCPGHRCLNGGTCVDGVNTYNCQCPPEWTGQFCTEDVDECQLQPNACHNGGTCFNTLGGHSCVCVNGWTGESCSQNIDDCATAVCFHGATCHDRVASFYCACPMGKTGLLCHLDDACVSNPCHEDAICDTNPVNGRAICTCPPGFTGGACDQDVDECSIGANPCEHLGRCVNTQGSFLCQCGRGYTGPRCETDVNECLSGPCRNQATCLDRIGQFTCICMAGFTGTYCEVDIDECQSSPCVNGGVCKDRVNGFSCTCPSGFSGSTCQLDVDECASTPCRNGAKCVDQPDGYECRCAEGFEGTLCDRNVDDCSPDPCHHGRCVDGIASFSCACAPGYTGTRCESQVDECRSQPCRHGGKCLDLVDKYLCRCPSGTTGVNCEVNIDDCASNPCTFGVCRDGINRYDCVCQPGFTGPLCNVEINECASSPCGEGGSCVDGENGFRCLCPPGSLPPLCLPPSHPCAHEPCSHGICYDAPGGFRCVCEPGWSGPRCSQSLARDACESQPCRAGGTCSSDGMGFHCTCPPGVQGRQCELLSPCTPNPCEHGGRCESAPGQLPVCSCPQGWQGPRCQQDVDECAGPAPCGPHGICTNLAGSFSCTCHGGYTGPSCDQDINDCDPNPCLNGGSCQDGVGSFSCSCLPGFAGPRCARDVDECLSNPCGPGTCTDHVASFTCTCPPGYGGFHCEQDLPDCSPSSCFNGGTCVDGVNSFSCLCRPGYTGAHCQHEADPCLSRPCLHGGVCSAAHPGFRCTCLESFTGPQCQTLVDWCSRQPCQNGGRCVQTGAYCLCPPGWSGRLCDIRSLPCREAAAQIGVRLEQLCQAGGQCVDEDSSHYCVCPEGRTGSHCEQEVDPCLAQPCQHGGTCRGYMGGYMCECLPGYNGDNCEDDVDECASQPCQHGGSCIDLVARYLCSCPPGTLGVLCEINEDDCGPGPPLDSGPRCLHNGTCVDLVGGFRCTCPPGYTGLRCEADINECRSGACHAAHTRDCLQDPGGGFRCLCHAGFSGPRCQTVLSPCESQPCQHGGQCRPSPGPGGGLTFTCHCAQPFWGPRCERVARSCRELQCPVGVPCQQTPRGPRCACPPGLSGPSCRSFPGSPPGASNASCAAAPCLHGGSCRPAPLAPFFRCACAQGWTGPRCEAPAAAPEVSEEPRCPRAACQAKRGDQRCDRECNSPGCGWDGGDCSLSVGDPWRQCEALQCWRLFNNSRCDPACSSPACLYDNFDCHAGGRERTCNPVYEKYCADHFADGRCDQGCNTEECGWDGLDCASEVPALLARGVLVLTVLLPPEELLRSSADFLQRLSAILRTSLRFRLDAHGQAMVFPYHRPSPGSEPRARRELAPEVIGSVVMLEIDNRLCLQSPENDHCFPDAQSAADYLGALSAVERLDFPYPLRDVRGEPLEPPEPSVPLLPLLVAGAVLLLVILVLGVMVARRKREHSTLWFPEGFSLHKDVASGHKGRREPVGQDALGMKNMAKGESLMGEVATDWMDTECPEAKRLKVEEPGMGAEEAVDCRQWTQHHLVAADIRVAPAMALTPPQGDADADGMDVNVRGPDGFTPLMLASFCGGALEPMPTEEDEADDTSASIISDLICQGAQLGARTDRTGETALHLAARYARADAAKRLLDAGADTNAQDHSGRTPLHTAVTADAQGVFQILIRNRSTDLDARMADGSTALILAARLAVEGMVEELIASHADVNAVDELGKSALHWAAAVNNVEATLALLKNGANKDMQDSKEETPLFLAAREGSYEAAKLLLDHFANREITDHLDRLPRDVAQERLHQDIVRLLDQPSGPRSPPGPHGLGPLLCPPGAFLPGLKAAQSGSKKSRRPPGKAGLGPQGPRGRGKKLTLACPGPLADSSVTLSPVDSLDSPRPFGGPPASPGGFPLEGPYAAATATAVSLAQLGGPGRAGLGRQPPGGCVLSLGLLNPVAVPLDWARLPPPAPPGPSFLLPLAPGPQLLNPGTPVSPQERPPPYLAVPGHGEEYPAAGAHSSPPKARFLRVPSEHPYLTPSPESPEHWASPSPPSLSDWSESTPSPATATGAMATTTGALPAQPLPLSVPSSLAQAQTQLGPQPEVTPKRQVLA
Compound,composite z-score [1],composite z-score [2],composite z-score [3],composite z-score [4],composite z-score [5],composite z-score [6],composite z-score [7],z-score [8],composite z-score [9],composite z-score [10],composite z-score [11],z-score [12],z-score [13],z-score [14],composite z-score [15],z-score [16],composite z-score [17],composite z-score [18],composite z-score [19],composite z-score [20]
O=C1NC(=O)C2C1C=CC(C(O)C1CCCCC1)N2Nc1ccccn1 (stereo not given),-0.236,0.0046,-0.0524,0.235,0.629,1.37,1.32,1.64 (inactive),0.265,-0.374,0.327,0.459 (inactive),0.633 (inactive),0.117 (inactive),2.43,-1.5 (inactive),0.0078,-0.401,0.492,-0.104
CC1C2C(CCCO)=CC(C3C(=O)N(C(N)=O)C(=O)C23)N1Cc1cccc(OC(F)(F)F)c1 (stereo not given),-0.261,0.913,-0.0558,0.767,0.53,1.18,1.28,1.88 (inactive),0.269,0.0659,1.31,-3.02 (inactive),-0.198 (inactive),0.58 (inactive),2.79,0.262 (inactive),-0.139,0.487,0.628,-0.0828
CC(C)N1C(=O)[C@@]2(Cc3ccccc31)c1ccccc1C(=O)N(Cc1ccccc1)[C@H]2c1ccc(CO)cc1,-0.244,-0.164,-0.204,-0.125,-0.291,0.251,0.322,-0.0076 (inactive),-0.0754,-0.391,-0.0364,1.43 (inactive),0.555 (inactive),-0.204 (inactive),0.0342,0.365 (inactive),-0.578,0.209,-0.508,-0.424
O=C1C[C@@](C(=O)NCC(F)(F)F)(c2ccc([N+](=O)[O-])cc2)[C@@H](c2ccc(CO)cc2I)N1CC12CC3CC(CC(C3)C1)C2,-0.405,-0.0271,-0.106,0.121,0.729,1.01,1.23,-2.99 (inactive),1.08,-0.239,1.55,-1.36 (inactive),-0.301 (inactive),21.1 (active),2.73,0.548 (inactive),-0.189,0.515,0.978,-0.206
CCCCC=C[C@@H](NC(=O)C(C)(C)C)c1ccccc1,0.0905,0.161,0.0775,0.57,1.5,1.07,0.357,-0.751 (inactive),0.553,0.388,0.956,0.924 (inactive),1.84 (inactive),4.33 (inactive),1.08,-1.46 (inactive),0.0769,-0.0096,1.11,0.313
Cc1ccc(S[C@]2(C(=O)NCc3ccccc3)CC(=O)N(Cc3ccccc3Cl)[C@@H]2c2ccc(CO)cc2)cc1,1.05,-0.363,-0.0639,0.0799,-0.331,1.26,0.79,-3.18 (inactive),-0.603,-0.353,1.17,0.373 (inactive),-0.0114 (inactive),0.227 (inactive),2.07,-2.31 (inactive),0.145,-0.761,-0.0303,-0.258
COC(=O)C[C@H]1O[C@]2(C(=O)N(C)c3ccccc32)[C@@H](C)[C@@H]1[Si](C)(C)c1ccccc1,-0.486,0.0686,-0.0767,0.351,0.731,0.033,0.854,-2.11 (inactive),0.333,0.357,1.17,-4.03 (inactive),-5.37 (inactive),-2.45 (inactive),0.687,0.23 (inactive),0.0718,1.23,1.08,-0.0675
COC(=O)c1c2oc(c1C(=O)OC)C(=O)N[C@H](Cc1ccccc1)Cn1cc(nn1)C1(CCCCC1)NC(=O)N[C@H](CO)CC2,-0.194,0.112,-0.0561,0.399,-0.0222,0.657,0.647,-1.12 (inactive),-0.259,-0.0102,0.286,1.92 (inactive),-0.261 (inactive),-0.691 (inactive),1.46,2.01 (inactive),-0.124,0.292,-0.147,-0.158
COC(=O)[C@@]1(Cc2ccc(OC)cc2)[C@@H]2[C@@H](CC(=O)[C@H]2CC(=O)C(=O)N(C)C)CN1C(=O)c1ccccc1,2.09,0.496,0.81,1.2,1.78,1.69,1.06,-0.224 (inactive),2.67,0.357,0.707,-0.0616 (inactive),1.61 (inactive),3.34 (inactive),3.24,-0.163 (inactive),1.11,-0.458,1.01,0.766
O=C1NC(=O)C2C1C=CC(C(O)C(O)CO)N2Nc1ccccn1 (stereo not given),-0.304,-0.0729,-0.154,0.383,0.864,0.548,0.515,-0.708 (inactive),0.0126,-0.191,0.635,-0.517 (inactive),0.294 (inactive),-0.73 (inactive),0.541,-1.02 (inactive),-0.343,0.349,0.32,0.0713
COCCOC(=O)N1C(=O)[C@@]2(c3cc(C#CCC(C(=O)OC)C(=O)OC)ccc31)[C@H](C(=O)N1CCc3cc(OC)c(OC)cc3C1)[C@H]1C(=O)O[C@H](c3ccccc3)[C@H](c3ccccc3)N1[C@@H]2c1ccccc1OCCO,-0.308,0.399,-0.0608,0.375,1.44,0.875,1.22,-0.223 (inactive),0.651,-0.204,1.53,1.32 (inactive),1.02 (inactive),4.36 (inactive),2.34,1.09 (inactive),-0.0754,1.76,1.01,0.0209
COc1ccc([Si](C)(C)[C@H]2[C@H](CC(=O)N(CCO)Cc3ccccc3)O[C@@]3(C(=O)N(c4ccccc4)c4ccccc43)[C@@H]2C)cc1,-0.249,-0.182,-0.0261,0.638,0.199,0.951,0.46,-1.91 (inactive),0.294,-0.0581,1.51,1.48 (inactive),0.656 (inactive),3.73 (inactive),1.79,-0.366 (inactive),-0.11,1.3,1.11,-0.13
C=CCNC(=O)[C@@H]1[C@H]2C(=O)O[C@H](c3ccccc3)[C@H](c3ccccc3)N2[C@H](c2ccc(O)cc2)[C@@]12C(=O)Nc1ccc(C#CC3=CCCCC3)cc12,-0.619,1.23,-0.0639,1.1,0.87,1.15,1.06,-0.231 (inactive),-0.17,-0.426,1.55,1.03 (inactive),0.185 (inactive),1.74 (inactive),2.93,-0.43 (inactive),-0.162,1.03,1.05,0.392
COC(=O)C1=CC(c2ccc(CO)cc2)=CC(C2CC2)N(Cc2cc3c(cc2Br)OCO3)C=C1C(=O)OC (stereo not given),0.131,1.64,0.214,1.25,1.66,1.97,1.15,-2.56 (inactive),0.559,0.0278,1.54,-0.644 (inactive),-2.47 (inactive),-2.01 (inactive),2.87,0.841 (inactive),0.479,0.092,1.11,0.46
C=CCNC(=O)[C@@H]1[C@H]2C(=O)O[C@H](c3ccccc3)[C@H](c3ccccc3)N2[C@H](c2ccc(OCCO)cc2)[C@@]12C(=O)N(C(=O)OCCOC)c1ccccc12,-0.156,1.08,0.0021,0.591,0.964,1.05,1.25,0.0023 (inactive),0.954,0.0053,1.53,2.46 (inactive),1.67 (inactive),5.18 (inactive),2.92,0.246 (inactive),-0.0267,1.04,1.06,0.0413
COCCOC(=O)N1C(=O)[C@@]2(c3cc(C#CC4=CCCCC4)ccc31)[C@H](C(=O)N1CCCCCCC1)[C@H]1C(=O)O[C@H](c3ccccc3)[C@H](c3ccccc3)N1[C@@H]2c1ccccc1OCCO,2.57,0.571,0.0328,0.271,1.08,1.11,1.18,0.927 (inactive),2.04,0.33,1.55,1.01 (inactive),-1.22 (inactive),1.98 (inactive),3.02,0.87 (inactive),1.15,1.5,1.06,0.417
N#Cc1ccc(NN2C(C(O)c3ccc(B(O)O)cc3)C=CC3CN(c4ccccc4)C(=O)C32)cc1 (stereo not given),0.057,0.239,-0.0893,0.0196,0.074,0.501,1.07,3.26 (inactive),-0.0118,-0.439,-0.188,0.587 (inactive),0.896 (inactive),1.88 (inactive),0.847,1.28 (inactive),-0.0576,-0.345,0.0787,-0.0828
COC(=O)[C@@]1(Cc2ccccc2)[C@H]2c3cc(C(=O)N(C)C)n(Cc4ccc(Cl)c(C(F)(F)F)c4)c3C[C@H]2CN1C(=O)c1ccccc1,0.0539,0.277,0.372,1.09,1.61,1.35,1.18,-3.33 (inactive),1.51,0.26,0.813,1.01 (inactive),1.45 (inactive),3.56 (inactive),2.74,-1.12 (inactive),0.146,1.59,1.01,0.0926
CC1CC/C=C\[C@H]2OC34C=CCN(C(C)C)C(=O)[C@H]3N(C(C)CO)C(=O)[C@@H]4C2C(=O)O1 (stereo not given in full),-0.213,0.104,-0.129,-0.19,-0.0047,-0.43,0.238,-0.658 (inactive),-0.088,-0.137,0.216,0.0052 (inactive),0.285 (inactive),-0.448 (inactive),0.476,1.62 (inactive),-0.172,0.202,0.41,-0.158
